IL1B secr inh: inhibitors of inflammasome signaling (IL-1 beta secretion); THP-1 LPS/ATP IL-1B secretion, AlphaLISA, 16 h; stronger effect = lower value; activity change, % at 57.5 µM; 4.7% of 360,000 active; in the data active means activity change below about -50%; inconclusive means mostly about -30% to -49%
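THP-1 cells pretreated 1 hr with compounds (up to 57.5 uM final), then stimulated with LPS (250 ng/mL final) plus ATP (1.25 mM final); secreted IL-1B measured by AlphaLISA after 16 hr, decreased signal indicating inhibition.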
RORgamma inh: inhibitors of mouse ROR gamma transcriptional activity. Potency, µM (titrated, usually from 53.6 µM), for inactives: at the highest dose activity change, negative = inhibition, most hits filed as inhibitors. 5.4% of 310,000 active. Drosophila S2 Gal4-RORgamma UAS-luciferase reporter, 20 h. P51450. AID 2551; further: potency means the concentration at half of the fitted maximal effect; nearly all actives have a fitted effect of over 60% in size
Target sequence (P51450 whole entry, looked up, the tested form may be a part): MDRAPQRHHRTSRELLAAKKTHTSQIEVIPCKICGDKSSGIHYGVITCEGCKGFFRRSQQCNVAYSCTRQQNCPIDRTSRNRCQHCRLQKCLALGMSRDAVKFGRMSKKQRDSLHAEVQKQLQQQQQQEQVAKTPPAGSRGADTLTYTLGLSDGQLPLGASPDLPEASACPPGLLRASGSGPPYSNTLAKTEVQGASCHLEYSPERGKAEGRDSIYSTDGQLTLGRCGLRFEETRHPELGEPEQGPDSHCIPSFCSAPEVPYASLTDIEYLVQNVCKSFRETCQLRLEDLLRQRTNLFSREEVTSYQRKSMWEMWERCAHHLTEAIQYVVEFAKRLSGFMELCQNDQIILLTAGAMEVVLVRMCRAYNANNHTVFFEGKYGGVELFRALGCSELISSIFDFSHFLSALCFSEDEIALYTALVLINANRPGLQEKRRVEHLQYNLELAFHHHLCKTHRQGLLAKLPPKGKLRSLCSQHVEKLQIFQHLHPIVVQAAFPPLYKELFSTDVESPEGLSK
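A Gal4/UAS one-hybrid system in insect cells: metallothionein-promoter Gal4–ROR gamma fusion plus Photinus luciferase reporter. Copper sulfate 700 uM final, 20 hr ambient incubation, luminescent detection after 10 min with reagent.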
LDHA inh: inhibitors of human lactate dehydrogenase A. P00338. purified LDHA, NADH/diaphorase-resazurin fluorescence; stronger effect = lower value. activity change, % (values are at about 110 or 230 µM). 0.15% of 480,000 active. AID 1347041; in the data active means activity change below about -30%; inconclusive means mostly about -25% to -30%;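 further: plate controls were DMSO wells for no effect and wells without enzyme for full effect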
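Human LDH5 (2 nM) was incubated with 0.06 mM NADH and 0.2 mM pyruvate for 5 min at room temperature in Tris pH 7.4. Remaining NADH was coupled through diaphorase/resazurin, and resorufin fluorescence was read at 0 and 20 min.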
DT40 TDP1 CPT: DT40-hTDP1 cell growth loss with CPT | 12% of 420,000 active | chicken DT40 Tdp1-/-;hTDP1 cells + 20 nM CPT, ATP luminescence, 48 h | Potency, µM (top dose mostly 46.2 µM), without a hit: at the highest dose activity change, negative = growth inhibition, usual class: inhibitors; further: potency means the concentration at half of the fitted maximal effect; nearly all actives have a fitted effect of over 55% in size
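Cell growth measured by CellTiter-Glo luminescence after a minimum 48 h, 37 C compound exposure with 20 nM CPT in Tdp1-knockout DT40 cells stably expressing hTDP1, seeded 400/well; qHTS titration format.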
DT40 TDP1 no CPT: qHTS for Inhibitors of human tyrosyl-DNA phosphodiesterase 1 (TDP1): qHTS in cells in absence of CPT; DT40 Tdp1-/- hTDP1 cells, no CPT, ATP luminescence, 48 h; Potency, µM (series often up to 46.2 µM), inactives show top-dose activity change, negative = growth inhibition, most hits filed as inhibitors; 15% of 420,000 active; AID 686978, 2013; further: potency means the concentration at half of the fitted maximal effect; nearly all actives have a fitted effect of over 55% in size
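Cells were dispensed at 400 per well, compounds added by pin tool, plates incubated ≥48 hr at 37 °C, then CellTiter-Glo added for 30 min at room temperature before luminescence reading. Line: DT40 Tdp1-/- complemented with hTDP1; camptothecin omitted.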
Gal4-VP16 FLuc: Gal4-VP16 reporter inhibition counter-screen; 3.5% of 310,000 active; Drosophila S2 Gal4-VP16 UAS-luciferase, luminescence, 20 h; Potency, µM (doses to about 53.6 µM), inactives show top-dose activity, negative = inhibition, actives largely listed as inhibitors;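 further: Gal4-VP16 expression switched on by copper sulfate through the metallothionein promoter; potency means the concentration at half of the fitted maximal effect; nearly all actives have a fitted effect of over 50% in size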
* hit, by the source's call; u = inconclusive; x = no result shown; ! = not confirmed by another sample; [ ] = remark or other dose. Most compounds without a hit are left out; they make up all but 18% or so of the library. Unless noted, the call rests on the fitted dose curve; in most records, active means well fitted curve in the direction sought with a large enough effect; inconclusive means small, poorly fitted or top-dose-only effect, or another doubt; inactive means no such curve, though single readings can be large; an effect the other way counts as inactive or inconclusive. Unless noted, on the % scale 0 is the no-effect control and ±100 the full control effect.

SMILES | IL1B secr inh | RORgamma inh | LDHA inh | DT40 TDP1 CPT | DT40 TDP1 no CPT | Gal4-VP16 FLuc
S=c1[nH]ncn1/N=C/c1ccc(N2CCOCC2)cc1 | 4.5 | u | -2.2 | -9.0% | -9.7% | -94.5%
Cc1cc(C)nc(NC(=NCCc2c[nH]c3ccc(Cl)cc23)NC(=O)c2ccccc2C)n1 | x | x | -2.1 | x | x | x
CC1CN(c2nn3c(=O)c4ccccc4nc3c3ccccc23)CC(C)O1 (stereo not drawn) | -63.2* | 17.9% | -6.2 | 8.2µM* | 5.8µM* | -17.0%
CC1CCN(S(=O)(=O)c2cc3cc(F)ccc3oc2=O)CC1 | x | x | -7.0 | x | x | x
Cc1ccc(-c2nc3sc4c(c3c(=O)n2N)CC(C)(C)OC4)cc1 | u | -40.2% | -5.1 | -16.6% | u | 10.0%
COc1ccc(/C=C\C(=O)Nc2ccccc2C(=O)O)cc1OC | x | u | x | 13.3µM* | 13.3µM* | 1.12µM*
CN(CCc1cn[nH]c1)Cc1nc(Cc2ccccc2)no1 | -53.6* | u | -11.9 | 14.2% | 9.2% | u
Cc1cc(OCCCCCn2ccnc2)cc(C)c1Cl | -12.9 | 24.4% | 1.0 | u | 13µM* | 4.7%
O=C(NCc1ccccc1)C(c1ccccc1)n1c(=O)c(-c2ccco2)nc2ccccc21 (stereo not drawn) | -18.8 | x | -2.1 | u | 20.6µM* | x
COc1ccccc1N1CCN(C(=O)c2ccc(COc3cccc4c3OC(C)(C)C4)cc2)CC1 | u | x | -1.6 | u | 16.4µM* | x
CCC(C)(C)C1CCC2(CC1)NC(=S)N(c1ccccc1)N2 (stereo not drawn) | 5.3 | u | 0.6 | 15.0% | -7.0% | u
CCCCN1C(=O)C(=O)N(Cc2cc(=O)oc3cc(C)ccc23)C1=O | x | x | -4.9 | x | x | x
Cc1cc(C)c(NCC(=O)NNC(=O)c2cnccn2)c(C)c1 | x | x | 6.6 | x | x | x
CCOc1ccc(-c2nc3ccc(C)cc3c(C(=O)O)c2C)cc1 | x | x | 0.4 | x | x | x
COc1ccc(S(=O)(=O)NCc2ccccn2)cc1NC(=O)c1ccccc1C | 23.7 | x | -4.2 | 4.11µM* | 4.61µM* | x
CCCc1ccc(C2(C)NC(=O)N(Cc3ncc(-c4ccccc4)o3)C2=O)cc1 (stereo not drawn) | x | x | 4.8 | x | x | x
CC(=O)Oc1cccc2c1C(=O)C1CC=CC(OC(C)=O)C1C2=O (stereo not drawn) | -22.9 | x | -19.7 | u | 23.1µM* | x
C=CCn1c(Oc2cc(C)ccc2C)nc2c1c(=O)n(C)c(=O)n2C | -0.7 | -3.6% | -5.7 | 14.6µM* | 16.4µM* | 5.2%
C#CCNC(=O)C1=C[C@@H](c2csc3ccccc23)C[C@@H](OCc2ccc(CO)cc2)O1 | 0.2 | u | 2.9 | 16.4µM* | u | 8.1%
CC(C)(C)NC(=S)NNC(=O)c1ccccc1Cl | 34.3 | 0.447µM* | -1.8 | 14.6µM* | 10.3µM* | 1.41µM*
O=C1C(Cl)=C(NCc2ccco2)C(=O)c2ccccc21 | -95.2* | x | -8.6 | 11.6µM* | 8.2µM* | x
COc1ccc(CCNC(=O)CN2C(=O)COc3ccc(S(=O)(=O)N4CCCC4)cc32)c(OC)c1 | -28.6 | -5.0% | -3.9 | 18.4µM*! | 16.4µM*! | 4.3%
Cc1ccc(-c2nnn(CC(=O)N(c3ccccc3F)C(C(=O)NC3CCCC3)c3ccco3)n2)o1 (stereo not drawn) | -10.6 | 17.1% | 5.5 | 29.1µM* | 16.4µM* | -6.2%
CC1CCN(C(=O)CSc2nnc3ccc(-c4cccnc4)nn23)CC1 | -57.1* | x | -8.5 | 0.9% | -24.5% | x
N#CCOc1ccc(NC(=O)c2n[nH]c(=O)c3ccccc23)cc1 | x | x | -6.6 | x | x | x
SMILES | IL1B secr inh | RORgamma inh | LDHA inh | DT40 TDP1 CPT | DT40 TDP1 no CPT | Gal4-VP16 FLuc
CC(C)(C)C(=O)Nc1cccc(C(=O)c2cccc(NC(=O)C(C)(C)C)c2)c1 | -1.3 | 36.3% | -2.8 | u | 8.2µM* | 3.4%
COc1cc(/C=N/O)ccc1OCc1ccccc1Cl | -25.5 | 1µM* | -2.4 | -26.4% | u | 5.01µM*
CCCNC(=O)CN1CCN(Cc2cccc3cccnc23)CC1 | x | x | 5.0 | x | x | x
CC(=O)OCc1nc2sc(C)c(C)c2c(=O)[nH]1 | 32.0 | -5.3% | -1.1 | -23.6% | -6.8% | -1.4%
COc1cc2oc(=O)c(CC(=O)N3CCC(O)(c4ccc(Cl)cc4)CC3)c(C)c2cc1OC | x | x | 0.1 | x | x | x
CNC(=O)CSc1nnc(-c2ccccn2)n1Cc1ccco1 | 4.4 | 1.1% | -1.8 | -3.7% | 17.6% | -10.3%
CN(CC(=O)Nc1cc(C(F)(F)F)cc(C(F)(F)F)c1)C1CCCCC1 | x | x | -23.0 | x | x | x
COc1cccc(C(=O)Nc2ccccc2-c2nnc(-c3cccc(OC)c3)o2)c1 | x | x | 3.9 | 9.2µM* | 11.6µM* | x
COC1=Nc2ccccc2N2CCN=C12 | -17.7 | x | -5.1 | 9.6% | 39.2% | x
Nc1ncnc2c1ncn2[C@@H]1O[C@H](COP(=O)(O)O)[C@@H](O)[C@H]1O | -8.3 | -26.5% | -2.6 | u | 4.4% | -18.0%
CC(CC(=O)Nc1ccc2c(c1)c(=O)n(C)n2Cc1cccc(C(F)(F)F)c1)C(F)(F)F (stereo not drawn) | 3.4 | x | 2.0 | -26.6% | u | x
O=C(/C=C/c1ccc(Cl)cc1Cl)c1ccc[nH]1 | -86.4* | 32.3% | -1.3 | u | u | 6.5%[10 µM]
CC(C)(C)NCC(=Cc1ccccc1)C(=O)c1ccccc1 | -101.7* | x | -2.1 | 2.06µM* | 2.06µM* | x
CNC(=O)CCN(C)C(=O)Nc1cccc(C#N)c1 | x | x | 5.8 | x | x | x
CCC(c1nnnn1-c1ccc2c(c1)OCCO2)N1CCN(c2ccc(OC)cc2)CC1 (stereo not drawn) | -7.4 | x | 7.7 | 20.6µM* | u | x
CSc1nc2ccc3nc(NC(=O)c4ccc(C)cc4)sc3c2s1 | -12.5 | -15.5% | -0.3 | 3.7% | u | -6.1%
COc1cc(OC)c2cc(C(=O)N[C@@H](C)C(=O)Nc3ccc4c(c3)OCCO4)n(C)c2c1 | x | x | 8.9 | x | x | x
CCc1nc2ccc(C(=O)Nc3cccc(NS(C)(=O)=O)c3)cn2c1N(CC)Cc1cccc(Br)c1 | -70.4* | x | -2.3 | u | 16.4µM* | x
O=S(=O)(Nc1cnc2ccccc2c1)N1CCCCCC1 | 22.8 | u | -2.1 | 20.6µM* | 13µM* | -6.9%
COc1ccc(NC(=O)CSc2nnnn2C2CCCC2)c(OC)c1 | -29.9 | -3.0% | -6.4 | -0.9% | -2.0% | -1.5%

Assay outcomes deposited in PubChem by National Center for Advancing Translational Sciences (NCATS).
